Data reported in PubChem BioAssay (NCI).
Several values for one entry are separate records, joined by “and”; a condition that tells them apart may be missing. Equal values may be shown once. About 83,000 compounds went through this panel and 20% of them were active in at least one assay; those are over-represented in the sample as a whole.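 Testing used 96-well plates and a 48-hour single-concentration exposure. Example: -40 means 40% of the starting cells died.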 Values without a mark were called inactive. Activity calls are given as the source filed them. Rule for the calls: active = growth percent below 10; inactive = the rest.

tested on: MDA-MB-468 breast; test: NCI-60 one-dose screen, 48 h (100 = growth as untreated, 0 = no growth, -100 = all killed); settings: 10 µM unless noted

| Structure (SMILES) | growth |
| --- | --- |
| N#Cc1c(O)c2c(c(O)c1C#N)C(=O)c1ccccc1C2=O | 7.71% (active) |
| O=[N+]([O-])c1cccc(-c2nc3sccn3c2-c2ccnc(NCCCNS(=O)(=O)c3cccc(F)c3)n2)c1 | -13.8% (active) |
| COc1cc(Nc2ncc(F)c(Nc3ccc4c(n3)NC(=O)C(C)(C)O4)n2)cc(OC)c1OC | 27.7% |
| COc1ccc(CC(C#N)c2ccc(Cl)cc2)cc1 (stereo not given) | 24% |
| O=C(/C=C/c1ccc(Cl)cc1)c1ccc(-n2cc(CN3CCN(c4cc5c(cc4F)c(=O)c(C(=O)O)cn5C4CC4)CC3)nn2)cc1 | 74.4% |
| CC(=O)c1ccc2c3c(n(C)c2c1)CCCC3 | 77.9% |
| CC(=O)c1ccc(C)cc1 | 98.4% |
| O=S(=O)(NCCNc1nccc(-c2c(-c3ccc(F)c(O)c3)nc3sccn23)n1)c1ccc(F)cc1 | 29.3% |
| CC[C@H](CO)Nc1nc(NCc2ccccc2)c2ncn(C(C)C)c2n1 | 85% |
| Cc1cc(Cl)cc(NS(=O)(=O)c2ccc(-c3cnc(C4CC4)o3)cc2)c1 | 11.3% |
| CC(=O)N(C(C)=O)c1ccc(C)cc1 | 98.9% |
| ON=C1CCCCCCCC1 | 102% and 107% |
| O=C(Nc1ccc(-c2ccnc(Nc3ccc(N4CCOCC4)cc3)n2)cc1)[C@@H]1CCCN1 | 36.2% |
| Cc1ccc(F)c(NC(=O)Nc2ccc(-c3cccc4[nH]nc(N)c34)cc2)c1 | 15.7% |
| O=C1CCc2c(sc3[nH]c(=S)n(-c4ccc(OC(F)(F)F)cc4)c(=O)c23)C1 | -4.6% (active) |
